Laboratory results taken from PubChem BioAssay.
Active and inactive are the calls of the source.

How the values were obtained:
Albumin (Bos taurus) = Albumin (Bos taurus) (UniProt P02769); test: compounds binding labelled BSA control protein – biochemical, small-molecule microarray, Alexa647 label, 635/667 nm fluorescence, artefact control for SMM control protein annotation, profiling panel (AID 1118); details: BSA-A647 binding, fluorescence 635 nm, higher = more signal;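 note: score merges 667 nm emission intensity and signal-to-noise per printed compound spot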
Chain of Albumin (Bos taurus) (P02769 whole entry, looked up): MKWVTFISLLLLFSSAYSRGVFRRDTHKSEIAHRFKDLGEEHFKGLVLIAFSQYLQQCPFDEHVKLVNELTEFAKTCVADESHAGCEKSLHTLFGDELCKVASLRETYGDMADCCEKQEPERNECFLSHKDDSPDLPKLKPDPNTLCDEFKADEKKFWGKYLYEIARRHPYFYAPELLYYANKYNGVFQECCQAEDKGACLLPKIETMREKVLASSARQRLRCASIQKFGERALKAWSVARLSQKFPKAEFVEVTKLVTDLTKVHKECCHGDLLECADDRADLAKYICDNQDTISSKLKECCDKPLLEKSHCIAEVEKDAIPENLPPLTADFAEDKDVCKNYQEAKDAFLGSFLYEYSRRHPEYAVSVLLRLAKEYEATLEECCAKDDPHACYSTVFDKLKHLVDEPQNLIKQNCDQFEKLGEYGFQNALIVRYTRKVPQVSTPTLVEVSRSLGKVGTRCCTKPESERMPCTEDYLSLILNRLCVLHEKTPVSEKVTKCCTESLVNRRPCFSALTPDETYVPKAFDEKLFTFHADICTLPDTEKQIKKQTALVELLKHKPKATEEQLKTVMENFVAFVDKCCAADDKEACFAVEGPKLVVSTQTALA

[1] = probe aXIP binding to arrayed compounds – biochemical, NeuroSMM set, 635/667 nm fluorescence, primary screen (AID 1119); details: small-molecule microarray, higher = more signal, called active from +8 up or from −8 down;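 note: probe is the protein aXip251-270 applied at 1 µg/mL to compound-printed slides; binding of probe to printed compounds measured as 667 nm fluorescence plus signal to noise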
[2] = probe aNOTCH3 binding on compound microarray – biochemical, small-molecule microarray, 635/667 nm fluorescence, primary screen (AID 1120); details: higher = more signal;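 note: probe is a biotin-tagged antibody raised against NOTCH3 rather than NOTCH3 protein; score merges spot fluorescence near 667 nm with spot signal to noise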
[3] = probe aNOTCH2 binding on compound microarray – biochemical, small-molecule microarray, 635/667 nm fluorescence, primary screen (AID 1121); details: higher = more signal;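 note: score merges feature fluorescence read at 667 nm with its signal to noise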
[4] = target: Carbonic anhydrase 2 (Homo sapiens) (UniProt P00918); test: compounds binding carbonic anhydrase 2 – biochemical, small-molecule microarray, Alexa647-labelled CAII, profiling panel (AID 1122); details: CAII-A647 binding fluorescence, higher = more signal
[5] = COS7 lysate on small-molecule microarray, probe aHis, 635 nm (AID 1123); details: COS7 cell lysate, fluorescence, higher = more signal;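 note: z-score combines 667nm fluorescence intensity with signal-to-noise per printed compound spot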
[6] = probe aLAP1 signal on lysate-treated microarray – cell lysate, small-molecule microarray, COS7 lysate, primary screen (AID 1124); details: probe aLAP1, fluorescence, higher = more signal;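 note: lysate comes from COS7 cells expressing LAP1 and is applied at 0.3 µg/mL; score merges spot fluorescence near 667 nm with signal-to-noise over triplicate slides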
Sam68 (KHDRBS1) = test: compounds binding KHDRBS1 protein – biochemical, small-molecule microarray, 635 nm fluorescence, primary screen (AID 1125); details: higher = more signal;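 note: score merges 667 nm channel intensity with signal to noise over triplicate slides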
[7] = test system: Chordin-like protein 2 (CHRDL2); test: compounds binding chordin-like 2 – biochemical, small-molecule microarray, 635 nm fluorescence, primary screen (AID 1126); details: fluorescence 635 nm, higher = more signal;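 note: printed compound slides probed with Chrdl2 protein at 4 µg/mL for 1 h at 4 C; score merges 667 nm emission intensity with signal to noise over three replicate slides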
[8] = target: Concanavalin-A (Canavalia ensiformis) (UniProt P02866); test: compounds binding concanavalin A lectin – biochemical, small-molecule microarray, Alexa647 label, 635 nm, artefact control for SMM control protein annotation, primary screen (AID 1127); details: ConA-A647 binding fluorescence, higher = more signal;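 note: z combines 667 nm emission intensity with signal-to-noise across three replicate slides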
Chain of Concanavalin-A (Canavalia ensiformis) (P02866 whole entry, looked up): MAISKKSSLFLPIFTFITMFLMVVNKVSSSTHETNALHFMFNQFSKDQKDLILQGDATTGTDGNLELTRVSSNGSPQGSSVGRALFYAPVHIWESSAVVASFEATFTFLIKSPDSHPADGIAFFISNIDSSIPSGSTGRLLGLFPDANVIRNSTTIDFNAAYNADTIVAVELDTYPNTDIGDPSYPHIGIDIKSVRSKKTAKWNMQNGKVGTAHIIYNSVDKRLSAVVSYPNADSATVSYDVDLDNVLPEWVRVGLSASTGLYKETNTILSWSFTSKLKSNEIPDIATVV

[9] = compounds binding Alexa647 anti-His antibody – biochemical, small-molecule microarray, 635 nm fluorescence, artefact control for SMM control protein annotation, primary screen (AID 1128); details: higher = more signal;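 note: score merges feature fluorescence with signal-to-noise for each printed compound spot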
[10] = test system: Human papillomavirus type 1a E7 protein (residues 1-88); test: HPV1a E7 small-molecule binders, primary screen, biochemical, small-molecule microarray, residues 1-88, 635 nm (AID 1129); details: small-molecule microarray binding, fluorescence 635 nm; higher = more signal
[11] = target: Focal adhesion kinase 1 (Homo sapiens) (UniProt Q05397); test: PTK2 protein binding on printed compound slides – biochemical, small-molecule microarray, 635/667 nm fluorescence, BSA, DTT, primary screen (AID 1130); details: 635 nm fluorescence, higher = more signal;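 note: composite of spot emission at 667 nm and signal to noise over triplicate slides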
Chain of Focal adhesion kinase 1 (Homo sapiens) (Q05397 whole entry, looked up): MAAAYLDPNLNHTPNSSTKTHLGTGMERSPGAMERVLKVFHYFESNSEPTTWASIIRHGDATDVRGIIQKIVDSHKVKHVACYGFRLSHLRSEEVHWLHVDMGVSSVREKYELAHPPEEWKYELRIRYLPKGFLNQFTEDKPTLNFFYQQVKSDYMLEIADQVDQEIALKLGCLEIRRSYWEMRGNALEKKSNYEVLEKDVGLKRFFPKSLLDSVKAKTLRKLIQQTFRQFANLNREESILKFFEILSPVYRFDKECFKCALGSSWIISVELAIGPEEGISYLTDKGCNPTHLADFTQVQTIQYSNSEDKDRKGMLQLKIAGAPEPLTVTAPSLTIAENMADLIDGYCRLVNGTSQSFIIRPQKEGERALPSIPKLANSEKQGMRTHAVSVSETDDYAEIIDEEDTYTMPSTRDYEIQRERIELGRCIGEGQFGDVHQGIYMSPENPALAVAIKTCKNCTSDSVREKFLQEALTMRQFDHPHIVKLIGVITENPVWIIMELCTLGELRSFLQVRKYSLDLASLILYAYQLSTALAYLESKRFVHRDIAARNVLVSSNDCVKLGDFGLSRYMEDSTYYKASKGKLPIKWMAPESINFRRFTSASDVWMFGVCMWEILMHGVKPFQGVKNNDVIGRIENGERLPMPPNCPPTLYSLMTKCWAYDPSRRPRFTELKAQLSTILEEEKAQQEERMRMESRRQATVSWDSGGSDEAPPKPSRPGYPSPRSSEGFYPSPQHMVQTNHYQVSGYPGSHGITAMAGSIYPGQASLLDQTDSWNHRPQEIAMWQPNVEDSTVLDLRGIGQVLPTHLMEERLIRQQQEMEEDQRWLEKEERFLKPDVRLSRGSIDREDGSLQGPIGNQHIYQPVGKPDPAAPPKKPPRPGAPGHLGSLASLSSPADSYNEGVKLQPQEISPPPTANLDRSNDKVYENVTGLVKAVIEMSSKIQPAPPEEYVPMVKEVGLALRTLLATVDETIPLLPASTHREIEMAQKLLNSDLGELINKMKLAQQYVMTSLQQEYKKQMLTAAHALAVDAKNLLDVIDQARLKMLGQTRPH

[12] = test system: Fibrinogen (Alexa647-labelled); test: Alexa647-fibrinogen binding to printed small molecules – biochemical, small-molecule microarray, 635/667 nm fluorescence, artefact control for SMM control-protein annotation, profiling panel (AID 1131); details: fibrinogen-A647 binding fluorescence, higher = more signal;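 note: z-score merges 667 nm fluorescence with per-spot signal-to-noise over triplicate slides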
[13] = target: Follistatin (Homo sapiens) (UniProt P19883); test: FST protein binding to printed compounds – biochemical, small-molecule microarray, 635/667 nm fluorescence, primary screen (AID 1132); details: 635 nm fluorescence, higher = more signal
Chain of Follistatin (Homo sapiens) (P19883 whole entry, looked up): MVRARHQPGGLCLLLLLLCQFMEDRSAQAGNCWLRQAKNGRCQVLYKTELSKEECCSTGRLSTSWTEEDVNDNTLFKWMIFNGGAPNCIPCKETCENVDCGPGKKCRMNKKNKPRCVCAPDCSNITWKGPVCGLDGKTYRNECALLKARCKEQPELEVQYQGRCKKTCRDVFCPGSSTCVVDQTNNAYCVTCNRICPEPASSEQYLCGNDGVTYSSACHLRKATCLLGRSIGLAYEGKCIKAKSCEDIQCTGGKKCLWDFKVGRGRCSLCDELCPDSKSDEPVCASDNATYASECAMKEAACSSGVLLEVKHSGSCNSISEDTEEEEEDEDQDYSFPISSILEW

[14] = target: Fibroblast growth factor 2 (Homo sapiens) (UniProt P09038); test: basic fibroblast growth factor binding to printed compounds – biochemical, small-molecule microarray, 635/667 nm fluorescence, primary screen (AID 1133); details: FGF2, fluorescence 635/667, higher = more signal
Chain of Fibroblast growth factor 2 (Homo sapiens) (P09038 whole entry, looked up): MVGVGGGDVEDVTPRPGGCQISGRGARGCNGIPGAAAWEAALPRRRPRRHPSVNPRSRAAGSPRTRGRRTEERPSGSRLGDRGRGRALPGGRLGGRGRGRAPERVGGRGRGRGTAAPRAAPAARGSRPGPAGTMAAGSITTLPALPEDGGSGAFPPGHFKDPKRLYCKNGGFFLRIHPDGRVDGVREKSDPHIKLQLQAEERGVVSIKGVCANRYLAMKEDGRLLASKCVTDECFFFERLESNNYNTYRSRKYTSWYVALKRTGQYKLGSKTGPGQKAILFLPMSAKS

[15] = JC-1 mitochondrial potential readout, lung cancer cells – cell-based, A549, JC-1 fluorescence, basal, 24 h, 100 nL, profiling panel (AID 1138); details: higher = more signal;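 note: A549 lung adenocarcinoma cells under basal conditions with no added stimulus; test concentration not given here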
Lefty1 = Lefty1 protein binding to printed compounds – biochemical, small-molecule microarray, 635/667 nm fluorescence, primary screen (AID 1139); details: fluorescence 635/667, higher = more signal
[16] = test system: wheat germ agglutinin (Triticum aestivum), Alexa647-labelled; test: Alexa647-WGA lectin binding to printed small molecules – biochemical, small-molecule microarray, 635/667 nm fluorescence, artefact control for SMM control-protein annotation, profiling panel (AID 1140); details: WGA-A647 binding, 635 nm fluorescence, higher = more signal;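 note: score merges 667 nm feature emission with signal to noise over triplicate slides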
[17] = target: Luciferin 4-monooxygenase (Photinus pyralis) (UniProt P08659); test: inhibition of purified Photinus pyralis luciferase – biochemical, luminescence, purified enzyme, 2006 set, primary screen (AID 1141); details: purified firefly luciferase, SteadyGlo luminescence, 30 min; higher = more signal, called active from +8 up or from −8 down;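 note: cell-free assay with purified firefly luciferase at 100 ng per well in PBS; test concentration not given here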
Chain of Luciferin 4-monooxygenase (Photinus pyralis) (P08659 whole entry, looked up): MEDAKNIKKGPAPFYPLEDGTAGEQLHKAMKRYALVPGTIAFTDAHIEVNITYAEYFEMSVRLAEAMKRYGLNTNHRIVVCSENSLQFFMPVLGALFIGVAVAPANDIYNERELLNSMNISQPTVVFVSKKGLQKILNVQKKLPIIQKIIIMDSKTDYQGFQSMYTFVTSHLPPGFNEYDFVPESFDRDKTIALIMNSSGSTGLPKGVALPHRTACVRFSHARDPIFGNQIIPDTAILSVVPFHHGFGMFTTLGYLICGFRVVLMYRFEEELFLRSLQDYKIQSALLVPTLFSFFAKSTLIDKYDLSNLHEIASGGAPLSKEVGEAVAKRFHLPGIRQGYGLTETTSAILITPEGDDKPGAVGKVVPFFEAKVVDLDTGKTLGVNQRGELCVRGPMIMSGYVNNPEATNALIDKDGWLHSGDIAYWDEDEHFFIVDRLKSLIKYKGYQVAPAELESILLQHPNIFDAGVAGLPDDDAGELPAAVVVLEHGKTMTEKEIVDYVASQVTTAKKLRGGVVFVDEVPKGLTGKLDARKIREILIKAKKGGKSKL

SMILES	composite z-score (Albumin (Bos taurus))	composite Z-score [1]	composite z-score [2]	composite z-score [3]	composite z-score [4]	composite z-score [5]	composite z-score [6]	composite z-score (Sam68 (KHDRBS1))	composite z-score [7]	composite z-score [8]	composite z-score [9]	composite z-score [10]	composite z-score [11]	composite z-score [12]	composite z-score [13]	composite z-score [14]	z-score [15]	composite z-score (Lefty1)	composite z-score [16]	z-score [17]
CO[C@H]1O[C@H](CO)[C@@H](OC(=O)Nc2ccccc2)[C@H](OC(=O)Nc2ccccc2)[C@H]1OC(=O)Nc1ccccc1	0.729	-0.375 (inactive)	-0.0918	-0.0567	0.521	2.45	0.373	1.3	-0.0958	1.15	2.2	1.26	0.972	1.01	0.943	1.02	0.281	0.389	0.791	1.15 (inactive)
C=C(COC)/C(=C/C[C@H](OC(C)=O)c1ccccc1OCCO)c1cc(C(=O)OC)ccc1OC	0.524	0.131 (inactive)	-0.129	-0.113	0.467	1.82	-0.175	0.44	-0.152	0.362	0.101	0.639	0.473	0.328	1.18	0.54	0.45	0.726	-0.0912	-0.419 (inactive)
CN(C)CCCCNC(=O)[C@H]1C[C@H]2C(=O)N3CCC[C@H]3C(=O)N2[C@H]1c1cccc(OCCO)c1	-0.115	1.68 (inactive)	0.234	-0.117	0.519	1.12	0.392	1.04	-0.52	0.794	1.96	0.74	1.02	0.311	1.21	0.382	-0.159	0.365	1.15	0.83 (inactive)
C[N+](C)(C)CCCC[C@@H]1NC(=O)[C@@H]2C[C@H](C(=O)NCc3ccc(F)cc3)[C@H](c3ccc(O)cc3)N2C1=O	-0.635	-0.43 (inactive)	-0.307	-0.0662	0.413	0.933	0.873	-0.636	0.189	0.607	0.928	-0.321	0.951	-0.965	1.34	1.6	0.526	0.0338	-0.3	-0.41 (inactive)
COc1ccc([Si](C)(C)[C@@H]2[C@@H](CC(=O)N(CCO)Cc3ccccc3)O[C@]3(C(=O)N(Cc4ccc(I)cc4)c4ccccc43)[C@H]2C)cc1	-0.596	0.317 (inactive)	0.456	0.02	0.414	0.568	0.965	0.793	1.36	0.817	1.9	0.32	0.385	0.391	1.49	1.66	-0.472	1.53	-0.0349	0.249 (inactive)
O=C1O[C@@H](c2ccccc2)[C@@H](c2ccccc2)N2[C@@H](c3ccc(OCCO)cc3)[C@]3(C(=O)Nc4ccc(C#CCCO)cc43)[C@@H](C(=O)O)[C@H]12	0.559	0.919 (inactive)	0.955	0.516	0.746	2.2	0.636	1.28	1.02	1.15	2.76	1.14	0.453	0.95	1.11	0.871	0.329	0.45	1.14	-1.71 (inactive)
CCOC(=O)C[C@H]1[C@H](OC(=O)Cc2ccc3c(c2)OCO3)[C@@H](NC(=O)Cc2ccc(OC)cc2)c2cc(OCCCO)ccc2N1C(=O)Cc1ccc(OC)cc1	0.635	0.472 (inactive)	-0.143	-0.172	0.263	0.428	0.0995	0.323	-0.0366	-0.117	0.247	0.173	-0.113	0.239	-0.147	-0.0689	1.39	0.0681	-0.002	-0.127 (inactive)
C[C@@H]1NC(=O)C([C@@H](C)OCc2ccccc2)NC(=O)[C@@]23C(=O)N[C@@H](Cc4ccccc4)C2[C@H](C)[C@@]2(C)O[C@H]2C3/C=C/C/C=C\CNC1=O (stereo not given in full)	-1.17	2.08 (inactive)	-0.222	-0.125	0.61	-0.13	0.0711	-0.503	0.209	-0.928	-0.839	-1.36	-0.526	-0.397	0.0746	0.0742	-0.0956	0.0892	-0.117	0.0545 (inactive)
COC(=O)[C@H](Cc1ccccc1)N1CC2=CCCC=C[C@@H]2[C@H]1[C@H](O)Cc1ccccc1	0.0618	0.495 (inactive)	0.17	-0.118	0.708	0.25	0.368	0.374	0.204	0.854	-0.305	0.431	-0.384	0.515	0.87	0.122	0.18	0.273	0.261	-0.62 (inactive)
CCCCN1CC=CC23O[C@@H]4/C=C\CCCOC(=O)C4[C@H]2C(=O)N(C(CO)C(C)C)[C@@H]3C1=O (stereo not given in full)	-0.745	-0.108 (inactive)	-0.0339	-0.0504	0.781	0.0745	-0.158	0.239	-0.0768	-0.592	0.0807	-0.654	-0.192	-0.458	0.0549	0.0877	-0.455	0.249	-0.0096	-0.0573 (inactive)
O=C1N(Cc2ccccc2)c2ccccc2C[C@@]12COC(c1ccc(OCCCO)cc1)=N2	0.809	-0.267 (inactive)	0.251	-0.0595	0.471	2.51	0.756	1.15	-0.366	0.582	1.55	1.21	0.75	0.785	1.3	0.326	0.0331	-0.319	0.98	-1.92 (inactive)
